Test results reported in PubChem BioAssay (EPA / NIEHS).
Results filed as inconclusive are left out. Calls of active or inactive are those of the source. The calls were made as follows: active = hit-call score of the fitted dose curve at least 0.9, where 1 is the maximum; inconclusive = response in the unintended direction; inactive = score below 0.9.

Assays:
[1] = TOX21_p53_BLA_p2_viability: Viability Assessment in the Tox21 HCT-116 p53 Agonism Beta-lactamase Assay, Phase 2 (AID 2283591);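 also: compound exposure lasted 16 h at 37 °C; actives lower the ATP signal meaning cytotoxicity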
How it was run: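 Cytotoxicity readout: CellTiter-Glo ATP luminescence, 30 min at room temperature, after the beta-lactamase read. Cells were HCT116 exposed 16 h at 37C to compounds pin-transferred at 217-fold dilution from DMSO stocks.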

[2] = target: Cellular tumor antigen p53 (Homo sapiens) (UniProt P04637); test: TOX21_p53_BLA_p2_ratio: Tox21 HCT-116 p53 Agonism Beta-lactamase Assay, Ratio, Phase 2 (AID 2283592)
How it was run: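 DMSO-normalized, positive-direction endpoint derived from the 460 nm/530 nm FRET ratio in HCT116 p53 beta-lactamase reporter cells exposed 16 h at 37C and loaded with CCF4-AM for 2 h.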

[3] = TOX21_p53_BLA_p3_viability: Viability Assessment in the Tox21 HCT-116 p53 Agonism Beta-lactamase Assay, Phase 3 (AID 2283593);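 also: cells exposed to compound for 16 h before reading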
How it was run: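 Cellular ATP was quantified by CellTiter-Glo luminescence, read after 30 min at room temperature. Beforehand, HCT116 cells (4000/well) received compound 5 h post-seeding, 217-fold diluted from DMSO, then incubated 16 h at 37C.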

[4] = target: Cellular tumor antigen p53 (Homo sapiens) (UniProt P04637); test: TOX21_p53_BLA_p3_ratio: Tox21 HCT-116 p53 Agonism Beta-lactamase Assay, Ratio, Phase 3 (AID 2283596)
How it was run: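 Cells were seeded at 4000/well, rested 5 h at 37C, then dosed with DMSO compound solutions (217-fold dilution) for 16 h. CCF4-AM substrate was loaded for 2 h at room temperature, and the 460/530 nm emission ratio was fitted for gain of signal versus DMSO.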

[5] = target: Cellular tumor antigen p53 (Homo sapiens) (UniProt P04637); test: TOX21_p53_BLA_p5_ratio: Tox21 HCT-116 p53 Agonism Beta-lactamase Assay, Ratio, Phase 5 (AID 2283599)
How it was run: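 Beta-lactamase reporter ratio (blue 460 nm over green 530 nm, 405 nm excitation) after 2 h CCF4-AM loading, in HCT-116 cells exposed 16 h at 37 C to compounds pinned at 217-fold dilution. Increases relative to DMSO baseline scored.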

[6] = target: Cellular tumor antigen p53 (Homo sapiens) (UniProt P04637); test: TOX21_p53_BLA_p4_ratio: Tox21 HCT-116 p53 Agonism Beta-lactamase Assay, Ratio, Phase 4 (AID 2283601)
How it was run: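 Signal is the blue/green (460nm/530nm) ratio of cleaved versus uncleaved CCF4-AM substrate, read after 2 h substrate loading. Cells were HCT116 carrying the p53-responsive beta-lactamase reporter, dosed 16 h at 37C, 5% CO2; CellTiter-Glo measured in parallel.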

[7] = TOX21_p53_BLA_p5_viability: Viability Assessment in the Tox21 HCT-116 p53 Agonism Beta-lactamase Assay, Phase 5 (AID 2283600)
How it was run: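 Here cell health was gauged by ATP levels in wells holding 4000 cells, each treated 16 h with DMSO-delivered compounds at 217-fold dilution; reduced luminescence marked toxicity.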

Cellular tumor antigen p53 (Homo sapiens), sequence (P04637 whole entry, looked up): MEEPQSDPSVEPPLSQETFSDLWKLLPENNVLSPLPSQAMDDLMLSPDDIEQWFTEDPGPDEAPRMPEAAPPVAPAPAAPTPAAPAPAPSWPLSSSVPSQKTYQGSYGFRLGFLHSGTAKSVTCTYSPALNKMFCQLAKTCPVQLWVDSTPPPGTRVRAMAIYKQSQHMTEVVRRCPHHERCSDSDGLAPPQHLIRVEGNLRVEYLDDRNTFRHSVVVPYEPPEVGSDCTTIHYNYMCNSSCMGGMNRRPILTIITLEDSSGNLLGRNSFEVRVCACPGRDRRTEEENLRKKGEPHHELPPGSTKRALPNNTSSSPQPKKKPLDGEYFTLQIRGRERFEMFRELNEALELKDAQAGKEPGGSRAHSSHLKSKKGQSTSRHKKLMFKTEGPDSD

SMILES	outcome [1]	outcome [2]	outcome [3]	outcome [4]	outcome [5]	outcome [6]	AC50 [1]	AC50 [2]	AC50 [3]	AC50 [4]	AC50 [5]	outcome [7]
CC(=O)OC1CCC(C(C)(C)C)CC1 (stereo not given)	inactive	inactive	inactive	inactive	inactive	inactive	–	–	–	–	–	–
CCOC(=O)C1=C(C)NC(C)=C(C(=O)OCC)C1c1ccccc1/C=C/C(=O)OC(C)(C)C	–	–	–	–	–	inactive	35.4 µM (active)	38.6 µM (active)	43 µM (active)	39.5 µM (active)	26.5 µM (active)	inactive
Nc1ccc(S(=O)(=O)Nc2ccccn2)cc1	inactive	inactive	inactive	inactive	inactive	inactive	–	–	–	–	–	–
CCCCCCCCCCCCCCCC(=O)OC(C)C	inactive	inactive	inactive	inactive	inactive	inactive	–	–	–	–	–	–
CC1=C(C)C(=O)C(CCCCC#CCCCC#CCO)=C(C)C1=O	inactive	inactive	inactive	inactive	inactive	inactive	–	–	–	–	–	–
CCCCc1nc(Cl)c(CO)n1Cc1ccc(-c2ccccc2-c2nn[nH]n2)cc1	inactive	inactive	inactive	inactive	inactive	inactive	–	–	–	–	–	inactive
CCOC(=O)Cn1cccc1-c1nc(-c2ccc(OC)cc2)c(-c2ccc(OC)cc2)s1	inactive	inactive	inactive	–	inactive	inactive	–	–	–	40.9 µM (active)	–	inactive
CN1CCN(c2c(F)cc3c(=O)c(C(=O)O)cn(CCF)c3c2F)CC1	inactive	inactive	inactive	inactive	inactive	inactive	–	–	–	–	–	–
Cc1cc(O)c2ccccc2c1O	inactive	inactive	inactive	inactive	inactive	inactive	–	–	–	–	–	–
O=C1CCC(=O)N1CO	inactive	inactive	inactive	inactive	inactive	inactive	–	–	–	–	–	–
CCCCC(C)C(=O)O (stereo not given)	inactive	inactive	inactive	inactive	inactive	inactive	–	–	–	–	–	–
Cc1cccc(Nc2ncccc2C(=O)O)c1C	inactive	inactive	inactive	inactive	inactive	inactive	–	–	–	–	–	–
CC(C)C[P+](C)(CC(C)C)CC(C)C	inactive	inactive	inactive	inactive	inactive	inactive	–	–	–	–	–	–
O=C=Nc1cccc(C(F)(F)F)c1	inactive	–	inactive	inactive	inactive	inactive	–	86.2 µM (active)	–	–	–	–
COC1=C(C(=O)O)N2C(=O)[C@@H](NC(=O)[C@H](N)C3=CCC=CC3)[C@H]2SC1	inactive	inactive	inactive	inactive	inactive	inactive	–	–	–	–	–	–
NCCS(=O)(=O)O	inactive	inactive	inactive	inactive	inactive	inactive	–	–	–	–	–	inactive
